The source made the active and inactive calls.
experiment: PSAC antagonists in infected red cells, primary screen, cell-based, P. falciparum Indochina, OD700, 18 h (AID 1157); conditions: P. falciparum Indochina infected erythrocytes, osmotic lysis OD700, 18 h; higher = more signal, called active from +8 up or from −8 down

z-score, inactive:
C#CCCCON=C1C[C@@H](O)[C@@H](O)[C@@H]2[C@@H]3C(=O)N(Cc4ccccc4)C(=O)[C@@H]3CC[C@@H]12 0.06
CCCNC(=O)OC[C@H]1O[C@H](CCON=C(C)CCC(=O)OC[C@H]2O[C@H](c3ccccc3)C=C[C@@H]2Oc2ccc(OC)cc2)C=C[C@@H]1Oc1ccc(OC)cc1 0.49
CO[C@H]1COC(=O)[C@@H](C)COC(=O)[C@H](C)NC(=O)CC=C[C@H]1C 0.403
C[C@@H](c1ccccc1)N1C(=O)[C@H]2[C@H]3[C@H](O)[C@H](O)CC(=O)[C@H]3CC[C@H]2C1=O 0.0091
CO[C@H]1COC(=O)CC=C[C@@H](C)[C@H](NS(=O)(=O)c2ccc(C)cc2)COC(=O)CCC[C@@H]1C -1.62
CO[C@@H]1COC(=O)[C@H](CCSC)NC(=O)CC=C[C@@H](C)COC(=O)[C@H](C)NC(=O)CC=C[C@H]1C 0.353
CCC(=O)[C@@]1(O)C(=O)N2C(=C3C(=O)OCC[C@@H]31)N(Cc1ccccc1)C(C)=C(C(=O)OC)[C@H]2c1ccccc1 0.465
CCOC(=O)[C@H](CC(C)C)NC(=O)CCC1CC(OC(=O)NCCc2ccc(F)cc2)CC2(CCCC(COC(=O)NCCOc3ccccc3)O2)O1 (stereo partly specified) 0.323
CCCNC(=O)OC[C@H]1O[C@H](CCON=C(C)CCN2CCCc3nc(C)c(C)cc32)C=C[C@@H]1Oc1ccc(OC)cc1 0.318
O=C1CCCC=C1C(O)CCOC(c1ccccc1)(c1ccccc1)c1ccccc1 (stereo unspecified) -0.217
CCCNC(=O)OC[C@H]1O[C@H](CCON=Cc2ccc(C(=O)N3[C@H](c4ccc(C)cc4)[C@@H](C)CC[C@H]3C(=O)OC)cc2)C=C[C@@H]1Oc1ccc(OC)cc1 0.612
C[C@@H]1CC[C@H]2C(=O)O[C@@H](Cc3ccccc3)CN2[C@H]1c1ccc(Br)cc1 0.563
Cc1cc2c(nc1C)CCCCN2CC(C)ON=C1[C@H]2CCn3c(=O)n(-c4ccccc4)c(=O)n3[C@H]2[C@H](O)[C@@H]2O[C@H]12 (stereo partly specified) 0.122
C#CCCCON=C1C[C@@H](O)[C@@H](O)[C@@H]2[C@@H]3C(=O)N(c4ccc(F)cc4F)C(=O)[C@@H]3CC[C@@H]12 0.0591
CCOC(=O)NN=C1C[C@@H](O)[C@@H](O)[C@@H]2[C@@H]3C(=O)N(c4cccc(Oc5ccccc5)c4)C(=O)[C@@H]3CC[C@@H]12 0.233
CO[C@@H]1COC(=O)[C@H](CCSC)NC(=O)CC=C[C@@H](C)COC(=O)CCC[C@H]1C 1.18
O=c1n(-c2ccccc2)c(=O)n2n1CC[C@@H]1C(=NOCc3ccccc3)[C@H]3O[C@H]3[C@@H](O)[C@@H]12 0.425
C[C@@H](c1ccccc1)N1C(=O)[C@H]2[C@H]3[C@H](O)[C@H](O)CC(=NO[C@@H]4O[C@H](CO)[C@@H](O)[C@H](O)[C@H]4O)[C@@H]3CC[C@H]2C1=O -0.137
CC(C)=CCCC(C)=CCON=C1C[C@@H](O)[C@@H](O)[C@@H]2[C@@H]3C(=O)N(c4ccc(F)cc4F)C(=O)[C@@H]3CC[C@@H]12 1.07
Cc1ccc(S(=O)(=O)OC[C@H]2CN3[C@H](c4ccc(Br)cc4)[C@@H](C)CC[C@H]3C(=O)O2)cc1 0.761
CC(C)CON=C1C[C@@H](O)[C@@H](O)[C@@H]2[C@@H]3C(=O)N(C[C@@H]4CCCO4)C(=O)[C@@H]3CC[C@@H]12 -0.21
CC(C)=NOC[C@@H](C)[C@H](OCc1ccccc1)C(C)C 0.39
CO[C@H](C1CCCCC1)[C@H](C)C=CCC(=O)OCCCc1ccccc1 0.22
CCOC(=O)[C@H](CC(C)C)NC(=O)CCC1CC(OC(=O)NCc2ccc3c(c2)OCO3)CC2(CCCC(COC(=O)NCc3cccc(C(F)(F)F)c3)O2)O1 (stereo partly specified) 0.297
CC(C)=CCCC(C)=CCON=C1C[C@@H](O)[C@@H](O)[C@@H]2[C@@H]3C(=O)N(C(C)(C)C)C(=O)[C@@H]3CC[C@@H]12 0.821
CCOC(=O)[C@H](Cc1ccccc1)NC(=O)CCC1CC(OC(=O)NCCc2ccc(F)cc2)CC2(CCCC(COC(=O)NCCc3ccccc3OC)O2)O1 (stereo partly specified) 0.174

— PubChem BioAssay
